Results on 15 molecules are retold here after PubChem BioAssay (EPA / NIEHS).

Read-out in assay [1]: TIMP metallopeptidase inhibitor 2 (TIMP2), TIMP2 (gene 7077)
In words: BSK_KF3CT_TIMP2: BioMAP Diversity Plus: KF3CT Assay for TIMP metallopeptidase inhibitor 2 (TIMP2) Biomarker Activity (AID 2283071). As to conditions: primary human keratinocytes with fibroblasts; actives raise or lower the signal. In a few lines: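 Chemicals were dosed onto human skin primary co-cultures of keratinocytes and foreskin fibroblasts, and TIMP-2 was measured by ELISA after 24 hours. Activity in either direction was fitted relative to DMSO.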

Read-out in assay [2]: Transforming growth factor beta 1 (TGFb1), TGFB1 (gene 7040)
Kind of assay: BSK_KF3CT_TGFb1: BioMAP Diversity Plus: KF3CT Assay for Transforming growth factor beta 1 (TGFb1) Biomarker Activity (AID 2283072). As to conditions: primary human keratinocytes with fibroblasts; actives raise or lower the signal. The gist of the method: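 KF3CT co-culture (keratinocytes + fibroblasts), 24 h exposure → TGF-b1 ELISA → bidirectional fit, DMSO = baseline. Parallel SRB total-protein staining (0.1% SRB, 10% TCA fixation, 560 nm) for cytotoxicity.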

Read-out in assay [3]: C-C motif chemokine 2 (Homo sapiens) (UniProt P13500)
Kind of assay: BSK_KF3CT_MCP1: BioMAP Diversity Plus: KF3CT Assay for Monocyte Chemoattractant Protein 1 (MCP1/CCL2) Biomarker Activity (AID 2283073). The conditions noted are these: primary human keratinocytes with fibroblasts; actives raise or lower the signal. In a few lines:
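ELISA readout of MCP-1 after 24 h chemical dosing of a human skin primary co-culture of keratinocytes and foreskin fibroblasts. Activity was fitted in both directions against DMSO.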

Read-out in assay [4]: Matrix Metallopeptidase 9 (MMP9), MMP9 (gene 4318)
In words: BSK_KF3CT_MMP9: BioMAP Diversity Plus: KF3CT Assay for Matrix Metallopeptidase 9 (MMP9) Biomarker Activity (AID 2283074).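 As to AC50: MMP9 protein level quantified by ELISA in the co-culture.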 The conditions noted are these: primary human keratinocytes with fibroblasts; actives raise or lower the signal. The gist of the method:
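MMP-9 quantified by ELISA after 24 h chemical treatment of primary human skin keratinocyte/fibroblast co-cultures; gain or loss fitted against DMSO, with parallel SRB staining (0.1% SRB, 560 nm) for overt cytotoxicity.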

Read-out in assay [5]: urokinase plasminogen activator (uPA), PLAU (gene 5328)
Kind of assay: BSK_KF3CT_uPA: BioMAP Diversity Plus: KF3CT Assay for urokinase plasminogen activator (uPA) Biomarker Activity (AID 2283075). The conditions noted are these: primary human keratinocytes with fibroblasts; actives raise or lower the signal. In a few lines:
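ELISA read-out of uPA 24 h after dosing human skin keratinocytes co-cultured with foreskin fibroblasts. Signal change fitted both ways relative to DMSO; sulforhodamine B on parallel cultures marks overt cytotoxicity.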

Read-out in the next assay: CD40, CD40 (gene 958)
In words: BSK_LPS_CD40: BioMAP Diversity Plus: LPS Assay for CD40 Biomarker Activity (AID 2283076). The conditions noted are these: primary human HUVEC with PBMC; actives raise or lower the signal. In a few lines:
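Cells were dosed, incubated 24 h, then assayed for CD40 by ELISA. Gain or loss of signal was analysed relative to DMSO controls. The culture paired human umbilical vein endothelium with peripheral blood mononuclear cells.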

Read-out in assay [6]: E-selectin (Homo sapiens) (UniProt P16581)
Kind of assay: BSK_LPS_Eselectin: BioMAP Diversity Plus: LPS Assay for Eselectin Biomarker Activity (AID 2283077). As to conditions: primary human HUVEC with PBMC; actives raise or lower the signal. The gist of the method: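 Primary human vascular co-culture (endothelium plus PBMC) was dosed with chemical, then E-selectin quantified by ELISA at 24 h. Endpoint values derive from bidirectional curve fitting relative to DMSO.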

Read-out in assay [7]: Interleukin-8 (IL8), CXCL8 (gene 3576)
In words: BSK_LPS_IL8: BioMAP Diversity Plus: LPS Assay for Interleukin-8 (IL8) Biomarker Activity (AID 2283078). The conditions noted are these: primary human HUVEC with PBMC; actives raise or lower the signal. The gist of the method:
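Readout is IL-8 by ELISA, taken 24 h after compounds were added to LPS-stimulated endothelial/PBMC co-cultures. Both increases and decreases relative to DMSO control were scored through bidirectional fitting.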

Assay [8] in a line: BSK_LPS_SRB: Viability Assessment in the BioMAP Diversity Plus: LPS Assay (AID 2283079).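 Also: total protein by sulforhodamine B absorbance as a cytotoxicity measure; measured one day after compound addition; fitted in both directions against DMSO so loss or gain of signal counts.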 As to conditions: primary human HUVEC with PBMC. The gist of the method: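 Readout is SRB absorbance at 560 nm (0.1% stain, TCA-fixed parallel cultures) as a total-protein cytotoxicity measure. Cells: primary human umbilical vein endothelium plus peripheral blood mononuclear cells, 24 h after chemical exposure; DMSO served as baseline.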

Read-out in assay [9]: Interleukin-1 alpha (IL1a), IL1A (gene 3552)
Kind of assay: BSK_LPS_IL1a: BioMAP Diversity Plus: LPS Assay for Interleukin-1 alpha (IL1a) Biomarker Activity (AID 2283080). The conditions noted are these: primary human HUVEC with PBMC; actives raise or lower the signal. The gist of the method: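 ELISA read-out of IL-1 alpha from a human primary vascular co-culture (endothelium plus PBMC) under LPS, sampled 24 hours post-dosing. Activity was fitted in both directions relative to DMSO controls.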

Each structure is given as a SMILES string. Where “and” joins values, the source holds several entries; their conditions need not be identical. Equal entries are not always repeated. More than one record can exist for a structure, and the calls need not agree. Calls of active or inactive are those of the source. The calls were made as follows: active = hit-call score of the fitted dose curve at least 0.9, where 1 is the maximum; inactive = score below 0.9.

E-selectin (Homo sapiens), sequence (P16581 whole entry, looked up): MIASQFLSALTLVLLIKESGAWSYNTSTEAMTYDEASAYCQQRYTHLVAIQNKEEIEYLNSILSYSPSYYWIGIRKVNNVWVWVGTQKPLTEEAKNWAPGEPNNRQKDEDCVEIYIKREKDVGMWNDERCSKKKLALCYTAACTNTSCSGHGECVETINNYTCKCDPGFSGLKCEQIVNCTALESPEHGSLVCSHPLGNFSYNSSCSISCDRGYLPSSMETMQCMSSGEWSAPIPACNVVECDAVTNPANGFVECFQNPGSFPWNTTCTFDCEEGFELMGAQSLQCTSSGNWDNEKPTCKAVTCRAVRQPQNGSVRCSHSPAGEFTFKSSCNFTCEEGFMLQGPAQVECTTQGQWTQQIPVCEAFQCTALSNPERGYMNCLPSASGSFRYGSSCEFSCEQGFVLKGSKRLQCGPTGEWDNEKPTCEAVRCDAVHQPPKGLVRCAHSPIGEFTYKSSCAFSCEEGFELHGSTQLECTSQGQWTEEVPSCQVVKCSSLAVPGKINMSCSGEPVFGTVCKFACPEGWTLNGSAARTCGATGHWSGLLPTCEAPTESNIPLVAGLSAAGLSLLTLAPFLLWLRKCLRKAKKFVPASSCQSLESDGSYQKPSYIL

For `Clc1ccc(C(Cl)(Cl)Cl)cc1`, the outcome in [1] was “inactive”; in [2] it was “inactive”; in assay [3], “inactive”; in assay [4], “inactive”; in assay [5], “inactive”; with CD40, CD40 (gene 958), “inactive”. Further, the outcome in [6], in assay [7], in assay [8] and in assay [9] was inactive.

On to `Cc1cccc(C)c1N`, for which the result in assay [1], in assay [2], in [3], in [4], in assay [5] and in assay [6] was inactive. Besides, the result in assay [7], in [8] and in assay [9] was inactive.

Turning to `CCC(C)(c1ccc(O)cc1)c1ccc(O)cc1`, the outcome in [1], in assay [2], in [3], in assay [4], in assay [5] and in assay [6] was inactive. In addition, the result in [7] and in assay [9] was inactive. The concentration at half-maximal activity (AC50) was 20 µM (active) with CD40, CD40 (gene 958) and 20 µM (active) in [8].

`CC1=C2C[C@H]3[C@@H](CC=C4C[C@@H](O)CC[C@@]43C)[C@@H]2CC[C@]12O[C@@H]1C[C@H](C)CN[C@H]1[C@H]2C`: the outcome was “inactive” in [1]; “inactive” in [2]; “inactive” in [3]; “inactive” in assay [4]; “inactive” in assay [5]; “inactive” in the assay with CD40, CD40 (gene 958). Moreover, the result in [6], in assay [7], in assay [8] and in [9] was inactive.

Consider `CC(C)(c1ccccc1)c1ccc(O)cc1`, for which the half-maximal activity concentration (AC50) was 34.3 µM (active) in assay [1]; 34.5 µM (active) in [2]; 34.8 µM (active) in assay [3]; 31.4 µM (active) in [4]; 31.5 µM (active) in [5]; 32.5 µM (active) with CD40, CD40 (gene 958). The half-maximal activity concentration (AC50) in [6] was 36.7 µM (active); in [7] it was 35.3 µM (active); in assay [8], 33.1 µM (active); in [9], 36.3 µM (active).

Turning to `CC(C)(O)C(=O)Nc1ccc([N+](=O)[O-])c(C(F)(F)F)c1`, the outcome in assay [1] was “inactive”; in assay [2], “inactive”; in [3], “inactive”; in assay [4], “inactive”; in assay [5], “inactive”; with CD40, CD40 (gene 958), “inactive”. In addition, the result in assay [6], in [8] and in [9] was inactive.

For the molecule `O=C(O)C(F)(F)C(F)(F)C(F)(F)C(F)(F)C(F)(F)C(F)(F)C(F)(F)C(F)(F)C(F)(F)F`, the AC50 in assay [1] was 31 µM (active) and 45 µM (active) and 44.7 µM (active); in assay [2], 30.8 µM (active); in [3], 22.7 µM (active) and 27.9 µM (active) and 18.5 µM (active); in [4], 20 µM (active) and 30.2 µM (active) and 27.5 µM (active); in assay [5], 31.4 µM (active) and 55 µM (active) and 50.7 µM (active); in assay [6], 53.8 µM (active) and 51 µM (active). The concentration at half-maximal activity (AC50) in assay [7] is 46.1 µM (active) and 46.7 µM (active); in [8], 31.3 µM (active) and 56.6 µM (active) and 54.8 µM (active); in [9], 45.7 µM (active) and 45.5 µM (active). Besides, the result in assay [6], in [7] and in assay [9] was inactive.

In the case of `O=C(O)C(F)(F)C(F)(F)C(F)(F)C(F)(F)C(F)(F)C(F)(F)C(F)(F)C(F)(F)F`, the result in assay [1], in assay [2], in [3], in [5], in assay [6] and in assay [7] was inactive. The outcome in [8] and in assay [9] was inactive. Besides, the AC50 in assay [3] is 17.7 µM (active) and 24.9 µM (active); in assay [4], 33.2 µM (active) and 35.9 µM (active) and 30 µM (active); in assay [7] it was 7.33 µM (active) and 50.3 µM (active); in assay [8], 53.5 µM (active) and 55 µM (active); in assay [9], 44.1 µM (active).

Take `Sc1ccccc1`: the outcome in assay [1] is “inactive”; in [2], “inactive”; in assay [3], “inactive”; in [4], “inactive”; in [5], “inactive”; with CD40, CD40 (gene 958), “inactive”. Further, the result in assay [6], in assay [7], in assay [8] and in assay [9] was inactive.

On to `ClC1=C(Cl)[C@]2(Cl)[C@@H]3[C@H]4C[C@H]([C@@H]5O[C@H]45)[C@@H]3[C@@]1(Cl)C2(Cl)Cl`, for which the outcome is “inactive” in [1]; “inactive” in assay [2]; “inactive” in [3]; “inactive” in assay [4]; “inactive” in assay [5]; “inactive” with CD40, CD40 (gene 958). Further, the result in assay [6], in assay [7] and in assay [9] was inactive. Also, the AC50 in assay [8] is 7.24 µM (active).

Regarding `Nc1ccc(-c2ccc(N)cc2)cc1`, the outcome in [1] is “inactive”; in assay [2] it was “inactive”; in assay [3], “inactive”; in [4] it was “inactive”; in assay [5] it was “inactive”; with CD40, CD40 (gene 958), “inactive”. The outcome in assay [6], in assay [7], in [8] and in [9] was inactive.

With `Clc1ccc(C(c2ccccc2Cl)C(Cl)(Cl)Cl)cc1` (stereo not given), the AC50 in assay [1] is 19 µM (active); in [2] it was 19.1 µM (active); in assay [3], 10.7 µM (active); in [4], 8.05 µM (active); in assay [5] it was 21.6 µM (active); in the assay with CD40, CD40 (gene 958), 19.4 µM (active). Also, the figures for the AC50 in [7], in assay [8] and in assay [9] were 21.9 µM (active), 19.2 µM (active) and 20.8 µM (active), respectively.

For the molecule `c1cc2ccc3cccc4ccc(c1)c2c34`, the result in assay [1], in assay [2], in assay [3], in assay [4], in assay [5] and in assay [6] was inactive. In addition, the result in assay [7], in assay [8] and in assay [9] was inactive.

For the molecule `C[C@]12CCC(=O)C=C1CC[C@@H]1[C@@H]2CC[C@@]2(C)[C@H]1CC[C@]2(C)O`, the result in assay [1], in assay [2], in assay [3], in assay [4], in [5] and in assay [6] was inactive. Moreover, the outcome in assay [7], in [8] and in assay [9] was inactive.

Turning to `O=C(N[C@H]1CN2CCC1CC2)c1cc2ccoc2cn1`, the outcome in assay [1] is “inactive”; in [2], “inactive”; in assay [3], “inactive”; in assay [4], “inactive”; in assay [5], “inactive”; with CD40, CD40 (gene 958), “inactive”. The result in assay [6], in assay [7], in assay [8] and in [9] was inactive.
